SMARCA2 activ = activators of SMARCA2 function; actives 1% (n = 370,000); activation, % at 9.1 µM; MG213 cells, MMTV-luciferase reporter, dexamethasone, overnight; in the data active = activation above about 7.8%
MITF act = increases MITF-driven TRPM1 promoter luciferase signal. SK-MEL-5 TRPM1-promoter luciferase, 24 h; % of positive control, neutral wells = 0. activation, % at 12.5 µM. AID 588334. actives 0.75% (n = 300,000);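 active = mean activation of at least 80% with every replicate also reaching 80%; inconclusive = mean reaches 80% but some replicate falls short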
MLL AF4-AF9 inh = MLL-AF4/AF9 protein interaction inhibition; AlphaScreen, biotin-AF4 peptide binding to FLAG-AF9; inhibition, % at 10 µM; actives 0.47% (n = 350,000); P42568;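 active = every replicate reaching a set inhibition limit, whatever the replicate mean, cut at about 25% in these data; inconclusive = mean inhibition reaches that limit but some replicates miss it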
Target sequence (P42568 whole entry, looked up): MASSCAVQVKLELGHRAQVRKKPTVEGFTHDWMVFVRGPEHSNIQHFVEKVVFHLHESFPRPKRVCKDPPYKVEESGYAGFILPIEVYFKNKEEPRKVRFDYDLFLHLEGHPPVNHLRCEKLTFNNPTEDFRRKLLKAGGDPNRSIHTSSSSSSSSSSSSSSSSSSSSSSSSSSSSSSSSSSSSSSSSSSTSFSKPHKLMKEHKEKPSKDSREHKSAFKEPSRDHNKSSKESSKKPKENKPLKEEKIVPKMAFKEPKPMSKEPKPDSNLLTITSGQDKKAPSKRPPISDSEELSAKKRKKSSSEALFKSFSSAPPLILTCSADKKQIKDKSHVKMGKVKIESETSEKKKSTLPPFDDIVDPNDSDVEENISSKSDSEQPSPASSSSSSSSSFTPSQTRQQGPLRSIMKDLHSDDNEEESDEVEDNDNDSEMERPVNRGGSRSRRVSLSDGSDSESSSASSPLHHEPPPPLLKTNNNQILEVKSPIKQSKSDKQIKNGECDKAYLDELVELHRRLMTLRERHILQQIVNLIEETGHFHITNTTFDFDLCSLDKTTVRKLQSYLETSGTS
esBAF inh = inhibitors of esBAF chromatin remodeling in mouse ES cells. Bmi1-luciferase knock-in reporter, 24 h; 100% = twice the neutral-well signal. reporter increase, % at 12.5 µM. actives 2% (n = 350,000). AID 602393; in the data active = activation above about 40%; inconclusive = no clear call, values can overlap the other calls;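 note: a rise in the Bmi1 reporter signal indicates esBAF inhibition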
FGF22 binding = shifts melting point of recombinant human FGF22; recombinant FGF22 thermal shift, SYPRO orange fluorescence; percent of sucrose octasulfate shift, DMSO zero; Q9HCT0; activity (Tm shift, normalised), % at 9.99 µM; actives 1.5% (n = 340,000);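 active = mean Tm shift, scaled 0 neutral to 100 positive control, at about 1.3% or above, every replicate too, limit read from the data; inconclusive = no clear call, values can overlap the other calls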
Target sequence (Q9HCT0 whole entry, looked up): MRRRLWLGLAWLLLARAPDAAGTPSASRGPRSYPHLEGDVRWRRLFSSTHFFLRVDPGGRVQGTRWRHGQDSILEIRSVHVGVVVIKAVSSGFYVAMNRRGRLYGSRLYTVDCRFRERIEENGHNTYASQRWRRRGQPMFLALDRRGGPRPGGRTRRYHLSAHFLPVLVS
Wnt act = activators of Wnt/beta-catenin signaling | Wnt/beta-catenin reporter cell assay, activator, plate reader | activation, % at 9.35 µM | actives 1.2% (n = 300,000) | AID 743398; in the data active = activation above about 30%, passing the limit was not always enough; inconclusive = no clear call, values can overlap the other calls
A number is an active result; 0 = inactive; ? = inconclusive; - = no result shown. A selection: hits, their analogues and other compounds. The true share with any hit is near 4.3%.

SMILES | SMARCA2 activ | MITF act | MLL AF4-AF9 inh | esBAF inh | FGF22 binding | Wnt act
CCN(C(=O)CSc1nnc(-c2ccc(F)cc2)n1C)C1CCS(=O)(=O)C1 (stereo not drawn) | 0 | 0 | 0 | 0 | 43.0 | 0
CC1CC(C)CN(C(=O)c2cc3ccccc3o2)C1 (stereo not drawn) | 0 | 0 | 0 | 58 | 0 | 0
CCn1c(SCC(=O)N(C)C2CCS(=O)(=O)C2)nnc1-c1ccccc1 (stereo not drawn) | 0 | 0 | 0 | 0 | 43.5 | 0
CC=Cc1ccc2n(c1=O)C[C@@H]1[C@@H](CO)[C@H](C(=O)Nc3ccccc3)N(CC3CC3)[C@H]21 (mixture of isomers) | - | - | 0 | 0 | 0 | -
C[C@H]1CN([C@@H](C)CO)C(=O)c2cc(NS(=O)(=O)c3ccccc3)ccc2O[C@@H]1CN(C)Cc1ccccc1 | - | - | 0 | 0 | 0 | -
COc1ccc(S(=O)(=O)N(C)C[C@@H]2Oc3ccc(NS(=O)(=O)c4c(C)noc4C)cc3CC(=O)N([C@H](C)CO)C[C@H]2C)cc1 | - | - | 0 | 0 | 0 | -
COc1ccc(-c2c(C)nc3c(-c4ccccn4)cnn3c2N)cc1 | 0 | - | 0 | 0 | 0 | 0
COc1ccc2[nH]c3c(c2c1)CCN1C(=O)CC[C@H]31 | - | - | 0 | - | 0 | -
CN(C)C=NC(=O)c1cc(C(=O)c2ccc(C(C)(C)C)cc2)c[nH]1 | 0 | 86 | 0 | - | 0 | 0
O=C(O)C(Cc1ccccc1)n1cccc1 (stereo not drawn) | 0 | 0 | - | 0 | - | -
CCN1C(=O)C(C)C=C(C)C=C1C (stereo not drawn) | 0 | - | 0 | 0 | 44 | 0
NNC(=O)c1ccc2nc(-c3ccc(Br)cc3)cn2c1 | 0 | 92.8 | 0 | - | 0 | 0
CC(C)(C)c1ccc(C(CC(=O)O)NC(=O)c2ccccc2F)cc1 (stereo not drawn) | 0 | 0 | 0 | 0 | 42.9 | 0
O=C(NC(C(=O)c1ccccc1)c1ccccc1)c1ccccc1 (stereo not drawn) | 0 | 0 | ? | 41 | 0 | 0
O=C(C[C@H]1CC[C@@H]2[C@H](COC[C@@H](O)CN2Cc2ccc(C(F)(F)F)cc2)O1)NCCc1ccccc1 | - | - | 0 | 0 | 0 | -
NC(=S)NN=C1CCSCC1 | 0 | 0 | 0 | 0 | 43 | 0
C[C@H](CO)N1C[C@H](C)[C@H](CN(C)S(=O)(=O)c2ccc(Cl)cc2)OCCCC[C@H](C)Oc2ccc(NC(=O)Nc3ccccc3)cc2C1=O | - | - | 0 | 0 | 0 | -
CCC(CC)=NNc1ccc([N+](=O)[O-])cc1[N+](=O)[O-] | 0 | 0 | 0 | - | 43 | 0
Nn1c(SCc2ccccc2F)nnc1-c1ccccn1 | 0 | - | 0 | - | 0 | 41
COCCCNC(=O)Cn1cc2c(n1)CCC(C)C2 (stereo not drawn) | 0 | 0 | 0 | 0 | 0 | 0
COc1cccc(NC(=O)CN(C)C(=O)c2csc3c2CCCC3)c1 | 0 | 0 | 0 | 0 | 0 | 0
COc1ccc(S(=O)(=O)N(C)C[C@@H]2Oc3c(NC(=O)Nc4ccccc4)cccc3C(=O)N([C@@H](C)CO)C[C@@H]2C)cc1 | - | - | - | 0 | - | -
CCCNC(=S)N1CCN(c2nc(C)nc3sc4c(c23)CCCC4)CC1 | 0 | 0 | 0 | 0 | 43.0 | 0
CO[C@@H]1CN(C)C(=O)c2ccc(NS(=O)(=O)c3cccc(F)c3)cc2OC[C@@H](C)NC[C@H]1C | - | - | 0 | 0 | 0 | -
N#C[C@H]1[C@H](c2ccccc2-c2cccc(F)c2)[C@@H](CO)N1C(=O)C1CCOCC1 | - | - | 0 | - | 0 | -
SMILES | SMARCA2 activ | MITF act | MLL AF4-AF9 inh | esBAF inh | FGF22 binding | Wnt act
O=C(NCC1CC1)[C@@H]1[C@@H](CO)[C@@H]2Cn3c(cccc3=O)[C@@H]2N1C(=O)Nc1ccccc1 | - | - | 0 | 0 | - | -
CN(C)C(=O)C[C@@H]1CC[C@H]2[C@@H](COc3ccc(NC(=O)c4ccc(F)cc4)cc3C(=O)N2C)O1 | - | - | 0 | 0 | 0 | -
O=C(N[C@H]1c2ccccc2C[C@H]1O)C1=C[C@H](c2coc3ccccc3c2=O)C[C@H](OCCCCO)O1 | - | - | 0 | - | 0 | -
Cc1ccccc1NC(=O)COC(=O)CCc1c[nH]c2ccccc12 | 0 | 0 | 0 | 0 | 0 | 0
Cn1cnc(S(=O)(=O)N2C[C@H](O)COC[C@H]3O[C@@H](CC(=O)NCc4cccc(F)c4)CC[C@@H]32)c1 | - | - | - | 0 | 0 | -
CCOC(=O)c1ccc(N=c2scc(C)n2CC)cc1 | 7.8 | 0 | 26.1 | 57.7 | 0 | ?
Cc1ccc(Nc2nc(COC(=O)C3CC3)cs2)cc1 | 0 | ? | 0 | 49 | 0 | 0
CN1C2CCC1/C(=C/c1cccn1C)C(=O)/C2=C\c1cccn1C | 0 | 0 | 43 | - | 0 | 0
O=C(CNC1CCCCC1)Nc1cccc([N+](=O)[O-])c1 | 0 | - | 0 | 0 | 0 | 0
CCCCNc1ncnc2c1cnn2Cc1ccc(Cl)cc1 | 0 | - | 0 | 0 | 0 | 0
CCCOc1ccc(/C(O)=C2/C(=O)C(=O)N(CCCn3ccnc3)C2c2cccs2)cc1 (stereo not drawn) | 0 | 0 | 0 | - | 0 | 0
C[C@@H]1CN([C@H](C)CO)C(=O)c2cc(C3=CCCC3)cnc2O[C@H]1CN(C)C(=O)c1ccncc1 | - | - | 0 | 0 | 0 | -
N#Cc1cc2c(nc1SCc1ccccc1)CCC2 | 0 | - | - | - | - | -
CO[C@H]1CN(C)C(=O)c2cc(NS(C)(=O)=O)ccc2OC[C@@H](C)N(C(=O)c2ccc3c(c2)OCO3)C[C@H]1C | - | - | 0 | 0 | 0 | -
COc1ccc(/C=C/c2c([N+](=O)[O-])c(=O)n(C)c(=O)n2C)cc1 | 0 | 0 | 0 | - | 43.0 | 0
Nc1cccc(-c2cn3cccnc3n2)c1 | 0 | 0 | 0 | - | 42.9 | 0
O=C(Nc1ccc(OC(F)(F)F)cc1)c1n[nH]c(Cn2cncn2)n1 | 0 | - | - | 0 | - | 81.1
COc1ccc(-c2ccc(C(=O)Nc3ccc(OC)nc3)c3occc23)c(C)c1 | 0 | - | 0 | 0 | 0 | 0
Cc1ccc(-c2nnc(SCc3ccccc3F)o2)cc1 | 0 | 99 | - | - | - | 0
CC/C(=N\Nc1nncc2ccccc12)c1ccc(F)cc1 | 0 | 88 | 0 | 41 | 0 | 0
